Drawing on PubChem BioAssay (NCI), this text covers growth for eight compounds.

This is part of a sample that, as a whole, favours compounds with a hit. Of some 83,000 tested, about 20% had one in any assay.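 Assay: single dose, 48 h. Readout: percent growth (0 = no net growth; negative = cell death). Active: <10.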 Values without a mark were called inactive. Calls of active or inactive are those of the source.

Holding throughout (test): NCI-60 one-dose screen, 48 h (100 = growth as untreated, 0 = no growth, -100 = all killed)
Holding throughout (conditions): 10 µM unless noted

For test [1], the system named is SR leukemia.
For test [2], the system named is RPMI-8226 leukemia.
In test [3] the test system is OVCAR-8 ovarian.
The subject of test [4] is OVCAR-5 ovarian.
Test [5] concerns OVCAR-4 ovarian.
Test [6] has as its system SK-OV-3 ovarian.
Test [7] concerns IGROV1 ovarian.
Test [8] relates to HS 578T breast.
In test [9] the test system is NCI/ADR-RES ovarian.
Test [10] concerns T-47D breast.
The subject of test [11] is BT-549 breast.
In test [12] the test system is MDA-MB-435 melanoma.
Test [13] relates to SW-620 colon.
Test [14] relates to MCF7 breast.
Test [15] concerns HCT-116 colon.
Test [16] concerns HCC-2998 colon.
Test [17] relates to KM12 colon.

Regarding `O=C(Nc1nonc1-c1ccccc1)c1ccc(C(F)(F)F)cc1`, the growth was 85.6% in test [1]; 74.2% in [2]; 86.6% in test [3]; 100% in test [4]; 91.2% in test [5]; 112% in [6]. Further, the growth in test [7] is 96.4%; in test [8], 101%; in [9], 85.2%; in test [10] it was 76%; in test [11] it was 85.5%; in [12] it was 82.7%. Also, the growth in test [13] was 94.6%; in test [14] it was 72.3%; in [15], 86.2%; in test [16] it was 101%; in test [17], 97.4%.

Regarding `O=C(CSc1nc2ccccc2c(=O)n1-c1ccccc1)Nc1cccc(C(=O)/C=C/c2ccccc2)c1`, the growth is 77.5% in [1]; 6.02% (active) in [2]; 84% in test [3]; 96.6% in test [4]; 94% in test [5]; 103% in test [6]. For the same compound, the growth in [7] is 95.4%; in test [8], 92.5%; in test [9], 96.8%; in test [10], 76.8%; in test [11], 112%; in test [12] it was 93.2%. Further, the growth is 90% in [13]; 19% in [14]; -13.7% (active) in test [15]; 113% in test [16]; 87.5% in test [17].

Consider `CC1=N[C@@H]2CN(C(=O)OC(C)(C)C)C[C@@H]2n2c1cc1ccccc1c2=O`, for which the growth was 99.9% in test [1]; 101% in [2]; 101% in [3]; 107% in test [4]; 107% in test [5]; 92.5% in test [6]. Further, the growth is 107% in test [7]; 101% in test [8]; 100% in test [9]; 98.8% in [10]; 144% in test [11]; 108% in test [12]. The growth in test [13] was 107%; in test [14], 95.6%; in test [15] it was 103%; in [16] it was 107%; in [17] it was 97.5%.

`COc1ccc(-n2c(SCc3n[nH]c(=S)o3)nc3ccc(Cl)cc3c2=O)cc1`: the growth in [1] was 103%; in test [2], 101%; in test [3] it was 101%; in test [4] it was 89.7%; in test [5] it was 99.3%; in test [6], 97.7%. Further, the growth was 95.8% in test [7]; 93.9% in test [8]; 99.4% in test [9]; 97.6% in test [10]; 115% in test [11]; 94.8% in test [12]. The growth was 97.8% in [13]; 90.6% in [14]; 104% in test [15]; 101% in test [16]; 98.6% in test [17].

As to `CC(=O)c1cc(C(=O)N2c3ccccc3Sc3ccccc32)n2ccc3ccccc3c12`, the growth in test [1] was 16.6%; in test [2], 50.3%; in test [3], 32.7%; in [4] it was 69.7%; in test [5], 73.6%; in [6], 48.7%. Besides, the growth in test [7] is 49.9%; in [8], 16%; in test [9] it was 13.4%; in [10], 27.5%; in test [11], 37%; in [12], 0.748% (active). For the same compound, the growth in test [13] was 26.3%; in test [14], 17.8%; in test [15] it was 24.4%; in test [16], 74.9%; in [17], 31.7%.

On to `Cn1ccnc1C(=O)/C=C/c1ccc(CNC(=O)c2ccc(Cl)cc2)cc1`, for which the growth in test [1] is 4.17% (active); in test [2] it was -13.7% (active); in test [3] it was 24.6%; in test [4] it was 11%; in test [5], 37.9%; in test [6] it was 43.1%. Further, the growth was 12.2% in test [7]; 28.1% in test [8]; 10.4% in [9]; 34% in test [10]; 16.5% in [11]; 22.6% in [12]. For the same compound, the growth was 9.22% (active) in test [13]; 10.5% in [14]; -1.09% (active) in [15]; 13.1% in test [16]; 9.07% (active) in test [17].

On to `NC(N)=Nc1ccc(Oc2cccc(Nc3ccc(Cl)c(C(F)(F)F)c3)c2)cn1`, for which the growth in test [1] was -54.6% (active); in [2] it was -29.6% (active); in [3], -66% (active); in test [4], -64% (active); in test [5], 6.69% (active); in test [6] it was 36.8%. The growth in [7] is -38.2% (active); in test [8], -2.57% (active); in test [9], 53.6%; in test [10], 15.1%; in test [11], 16.5%; in test [12], -86.2% (active). Moreover, the growth in test [13] is -69.8% (active); in test [14], -60.3% (active); in test [15], -69.4% (active); in test [16], -86.1% (active); in test [17] it was -81.8% (active).

Regarding `CNC(=O)c1cc(Oc2ccc3nc(NC(=O)c4ccc(N5CCOCC5)c(C(F)(F)F)c4)sc3c2)ccn1`, the growth in test [1] is 53.2%; in test [2] it was 47.5%; in test [3], 56.2%; in [4] it was 99%; in [5], 61.5%; in test [6], 102%. For the same compound, the growth in test [7] is 88.7%; in test [8], 69.6%; in [9] it was 70%; in test [10], 86.1%; in [11], 94%; in test [12] it was 88.4%. For the same compound, the growth in test [13] was 114%; in test [14] it was 70%; in test [15], 60.2%; in [16], 96.3%; in test [17], 56.7%.
